Read-out in experiment [1]: organic anion transporter (SLCO1B1), SLCO1B1 (gene 10599)
Kind of experiment: CLD_SLCO1B1_6hr: CellzDirect (CLD) Gene Expression Assay for organic anion transporter (SLCO1B1) at 6 hours (AID 2283668).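 Also: active means mRNA induction above DMSO baseline.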 The method, boiled down: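 SLCO1B1 mRNA induction measured 6 h after dosing by quantitative nuclease protection with chemiluminescent read-out, in human primary hepatocyte cultures given chemicals at several concentrations (vehicle 0.2% DMSO). Increase over DMSO baseline fitted; morphology-based cytotoxicity annotated yes/no.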

Read-out in experiment [2]: sulfotransferase (SULT2A), SULT2A1 (gene 6822)
Kind of experiment: CLD_SULT2A_6hr: CellzDirect (CLD) Gene Expression Assay for sulfotransferase (SULT2A) at 6 hours (AID 2283669).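 Also: hits raise transcript level above the DMSO vehicle baseline.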 The method, boiled down:
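Measured 6 h after dosing, SULT2A1 mRNA in human hepatocyte lysates was quantified by S1 nuclease protection with chemiluminescent detection. Increases fitted against 0.2% DMSO vehicle baseline; phase-contrast cytotoxicity recorded yes/no.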

Experiment [3] in a line: Tanguay_ZF_120hpf_BRAI_legacy: (Legacy) Oregon State University Tanguay Lab 120 Hour Post-fertilization zebrafish Assay for Brain Malformation (AID 2283641). An outline of the steps:
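Binary brightfield scoring of brain malformation at 120 hpf in Tropical 5D larvae held under static exposure at 28C (0.64% v/v DMSO), non-mortality endpoints skipped if dead. Positive control: 5uM trimethyltin chloride; fit versus DMSO.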

Experiment [4] is described as follows: Tanguay_ZF_120hpf_SOMI_legacy: (Legacy) Oregon State University Tanguay Lab 120 Hour Post-fertilization zebrafish Assay for Somite Malformation (AID 2283647). An outline of the steps: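 Binary somite-defect scoring at 120 hpf, omitted for embryos that died, in wild-type (Tropical 5D) zebrafish with chorion removed by pronase at 4 hpf; static exposure began 6 hpf, single embryos per well, 28C, 0.64% DMSO; fitted positive versus DMSO.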

Experiment [5] is described as follows: Tanguay_ZF_120hpf_CFIN_legacy: (Legacy) Oregon State University Tanguay Lab 120 Hour Post-fertilization zebrafish Assay for Caudal Fin Malformation (AID 2283649). The method, boiled down:
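Binary brightfield scoring of caudal fin defects at 120 hpf after static, light-shielded exposure at 28C from 6 hpf. Tropical 5D embryos, chorion removed with pronase at 4 hpf, final DMSO 0.64%.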

Experiment [6] is described as follows: Tanguay_ZF_120hpf_PIG_legacy: (Legacy) Oregon State University Tanguay Lab 120 Hour Post-fertilization zebrafish Assay for Pigmentation Malformation (AID 2283650). An outline of the steps:
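Brightfield scoring of pigmentation malformation at 120 hpf, recorded as binary present/absent per larva. Exposure: dechorionated 5D wild-type embryos, one per well, static from 6 hpf at 28C, final DMSO 0.64% (vol/vol). Dead embryos not scored.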

Experiment [7] is described as follows: Tanguay_ZF_120hpf_SWIM_legacy: (Legacy) Oregon State University Tanguay Lab 120 Hour Post-fertilization zebrafish Assay for Swim Bladder Malformation (AID 2283654).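 Also: swim bladder malformation in each larva scored yes or no under brightfield.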 The method, boiled down: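 Tropical 5D embryos dechorionated at 4 hpf; 1 embryo/well from 6 hpf; static, sealed, dark exposure at 28C until 120 hpf; final DMSO 0.64%; 5uM trimethyltin chloride positive control; swim bladder defect recorded yes/no; dead embryos not scored.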

Experiment [8] is described as follows: Tanguay_ZF_120hpf_NC_legacy: (Legacy) Oregon State University Tanguay Lab 120 Hour Post-fertilization zebrafish Assay for Notochord and Tail Malformation (AID 2283656). The method, boiled down:
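Binary scoring of notochord distortion by brightfield microscopy; embryos dying were not scored. Wild-type Tropical 5D embryos, chorion removed, exposed singly and statically from 6 to 120 hpf, 28C, sealed, 0.64% DMSO.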

Experiment [9] can be described thus: Tanguay_ZF_120hpf_PFIN_legacy: (Legacy) Oregon State University Tanguay Lab 120 Hour Post-fertilization zebrafish Assay for Pectoral Fin Malformation (AID 2283648).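 Also: each larva judged yes or no for fin defect by brightfield with dead larvae skipped.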 The method, boiled down:
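Binary pectoral fin malformation call at 120 hpf by brightfield microscopy; 5D wild-type zebrafish, chorion removed at 4 hpf, one embryo per well from 6 hpf, static exposure at 28C; DMSO (0.64% final) as baseline.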

A short description of experiment [10]: Tanguay_ZF_120hpf_CIRC_legacy: (Legacy) Oregon State University Tanguay Lab 120 Hour Post-fertilization zebrafish Assay for Circulatory Malformation (AID 2283651). The method, boiled down:
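Binary circulatory malformation call at 120 hpf by brightfield imaging of zebrafish larvae; chorion removed at 4 hpf, static exposure from 6 hpf in sealed dark plates at 28C, final DMSO 0.64%; non-mortality endpoints skipped if embryo died.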

Experiment [11] in a line: Tanguay_ZF_120hpf_TRUN_legacy: (Legacy) Oregon State University Tanguay Lab 120 Hour Post-fertilization zebrafish Assay for Truncated Body (AID 2283655). The method, boiled down: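 Binary presence/absence of truncated body is recorded at 120 hpf by brightfield, with non-mortality endpoints skipped after death. Exposure is static from 6 hpf in sealed dark plates at 28C, using dechorionated wild-type zebrafish, 0.64% DMSO.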

Read-out in experiment [12]: Broad substrate specificity ATP-binding cassette transporter ABCG2 (Homo sapiens) (UniProt Q9UNQ0)
Nature of the experiment: CLD_ABCG2_6hr: CellzDirect (CLD) Gene Expression Assay for ABC Transporter (ABCG2) at 6 hours (AID 2283660). An outline of the steps: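 ABCG2 mRNA induction measured by qNPA chemiluminescence in human primary hepatocyte cultures, 6 h post-dose. Chemicals tested at several concentrations against a 0.2% DMSO vehicle; positive-direction fit relative to DMSO.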

Read-out in experiment [13]: xenobiotic metabolism (CYP1A2), CYP1A2 (gene 1544)
Nature of the experiment: CLD_CYP1A2_6hr: CellzDirect (CLD) Gene Expression Assay for xenobiotic metabolism (CYP1A2) at 6 hours (AID 2283663). An outline of the steps: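 mRNA levels quantified by quantitative nuclease protection assay with chemiluminescence, 6 h after dosing human primary hepatocyte cultures (two donors) across several concentrations, vehicle 0.2% DMSO. Induction fitted upward versus DMSO; phase-contrast cytotoxicity annotated.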

Experiment [14] is described as follows: Tanguay_ZF_120hpf_TR_legacy: (Legacy) Oregon State University Tanguay Lab 120 Hour Post-fertilization zebrafish Assay for Touch Response (AID 2283667). An outline of the steps: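 Binary touch-response call at 120 hpf, analysed as gain of signal versus DMSO baseline. Wild-type 5D larvae, static exposure at 28C, 0.64% DMSO final; 5uM trimethyltin chloride as positive control.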

In experiment [15] the test system is Thyroperoxidase (TPO), gene 54314. Kind of experiment: CCTE_Simmons_AUR_rTPO: CCTE's Amplex UltraRed Assay for Thyroperoxidase (TPO) Inhibition, Simmons Lab (AID 2283662). An outline of the steps: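 Endpoint is decreased Amplex UltraRed fluorescence after a 30-min, 37C reaction of rat thyroid microsomes with 300 uM H2O2. Eight test concentrations (5 nM–87.5 uM final) in 0.5% DMSO, three biological replicates each.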

Read-out in experiment [16]: solute carrier (SLC22A6), SLC22A6 (gene 9356)
Kind of experiment: LTEA_HepaRG_SLC22A6: Life Technologies and Expression Analysis (LTEA) Assay for solute carrier (SLC22A6) using HepaRG (AID 2283653; active = hit-call score of the fitted dose curve at least 0.9, where 1 is the maximum; inactive = score below 0.9). To be noted: mRNA level, 48 h; actives raise or lower the signal. An outline of the steps: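 SLC22A6 transcript was measured by TaqMan qRT-PCR, normalized to three housekeeping genes, after 48 h duplicate exposure of HepaRG cells (100 uM top, half-log steps, 0.5% DMSO); bidirectional fit against vehicle.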

Read-out in experiment [17]: solute carrier (SLC10A1), SLC10A1 (gene 6554)
Kind of experiment: LTEA_HepaRG_SLC10A1: Life Technologies and Expression Analysis (LTEA) Assay for solute carrier (SLC10A1) using HepaRG (AID 2283657; active = hit-call score of the fitted dose curve at least 0.9, where 1 is the maximum; inactive = score below 0.9). To be noted: mRNA level, 48 h; actives raise or lower the signal. The method, boiled down: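 HepaRG, 48 h exposure, 8-pt half-log curve from 100 uM in 0.5% DMSO, duplicates. Read-out: TaqMan qRT-PCR of SLC10A1 mRNA, normalized to three housekeeping genes. Gain/loss fit vs DMSO baseline.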

Read-out in experiment [18]: matrix metalloproteinase-1 (MMP1), MMP1 (gene 4312)
Nature of the experiment: LTEA_HepaRG_MMP1: Life Technologies and Expression Analysis (LTEA) Assay for matrix metalloproteinase-1 (MMP1) using HepaRG (AID 2283658; active = hit-call score of the fitted dose curve at least 0.9, where 1 is the maximum; inactive = score below 0.9). To be noted: mRNA level, 48 h; actives raise or lower the signal. The method, boiled down:
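qRT-PCR (TaqMan, Fluidigm arrays) of MMP1 transcript, normalized against three housekeeping genes and fitted in both directions relative to 0.5% DMSO vehicle. Human HepaRG cultures received duplicate 48 h exposures across 8 points, highest 100 uM with half-log steps.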

Results filed as inconclusive are left out. Active and inactive are the calls of the source. The calls were made as follows, unless noted: active = hit-call score of the fitted dose curve at least 0.9, where 1 is the maximum; inconclusive = response in the unintended direction; inactive = score below 0.9.

Sequence of Broad substrate specificity ATP-binding cassette transporter ABCG2 (Homo sapiens) (Q9UNQ0 whole entry, looked up): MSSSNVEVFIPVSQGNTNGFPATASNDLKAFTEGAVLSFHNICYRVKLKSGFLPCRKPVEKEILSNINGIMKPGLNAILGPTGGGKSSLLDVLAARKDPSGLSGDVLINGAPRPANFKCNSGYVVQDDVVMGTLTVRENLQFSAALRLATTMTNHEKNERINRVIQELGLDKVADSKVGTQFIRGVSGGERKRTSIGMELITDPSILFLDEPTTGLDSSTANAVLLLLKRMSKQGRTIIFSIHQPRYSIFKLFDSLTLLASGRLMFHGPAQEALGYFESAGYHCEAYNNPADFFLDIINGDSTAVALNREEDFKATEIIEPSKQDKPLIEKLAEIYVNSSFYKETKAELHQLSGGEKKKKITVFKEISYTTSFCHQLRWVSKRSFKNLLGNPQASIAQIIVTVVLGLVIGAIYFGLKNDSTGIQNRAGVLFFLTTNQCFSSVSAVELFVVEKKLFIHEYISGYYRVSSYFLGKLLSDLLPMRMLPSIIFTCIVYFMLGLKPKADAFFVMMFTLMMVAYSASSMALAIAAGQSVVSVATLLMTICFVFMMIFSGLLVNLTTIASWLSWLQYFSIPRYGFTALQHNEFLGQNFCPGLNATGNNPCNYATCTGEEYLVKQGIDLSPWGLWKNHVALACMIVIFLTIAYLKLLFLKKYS

Take `COc1nc(C)nc(NC(=O)NS(=O)(=O)c2ccccc2OCCCl)n1`: the result in experiment [1] and in [2] was inactive.
For `C#C[C@]1(O)CC[C@H]2[C@@H]3CCC4=CC(=O)CC[C@@H]4[C@H]3CC[C@@]21CC`, the compound was called inactive in experiment [3], in [4], in [5], in experiment [6], in [7] and in [8].
As for `CCCCOC(=O)C(C)Oc1ccc(Oc2ccc(C(F)(F)F)cn2)cc1` (configuration not stated), the compound was classed as inactive in experiment [4], in experiment [9], in [6], in [10], in experiment [7] and in experiment [8]. Besides, the compound was classed as inactive in [1] and in experiment [2].
For the compound `CC(=O)S[C@@H]1CC2=CC(=O)CC[C@]2(C)[C@H]2CC[C@@]3(C)[C@@H](CC[C@@]34CCC(=O)O4)[C@H]12`, the compound was called inactive in experiment [9], in [5], in experiment [6], in experiment [10], in [7] and in experiment [11]. Moreover, the result in [8] was inactive.
As for `CCOC(=O)[C@H](C)Oc1ccc(Oc2nc3ccc(Cl)cc3o2)cc1`, the result in experiment [12], in experiment [1] and in [2] was inactive.
Regarding `COC(=O)c1ccccc1S(=O)(=O)NC(=O)Nc1nc(OC(F)F)cc(OC(F)F)n1`, in experiment [1], the call was inactive.
For `C[C@]12C[C@H](O)[C@H]3[C@@H](CCC4=CC(=O)CC[C@@]43C)[C@@H]1CC[C@@H]2C(=O)CO`, the compound was called inactive in experiment [4], in experiment [5], in [6], in [10], in experiment [11] and in [8].
For the compound `CCOC(=O)COc1cc(-n2ncc(C(F)(F)F)c(C)c2=O)c(F)cc1Cl`, the outcome in experiment [4], in experiment [9], in experiment [5], in experiment [6], in experiment [10] and in experiment [7] was inactive. Further, the compound was called inactive in experiment [11], in experiment [8], in experiment [13] and in experiment [2].
Take `CCOC(=O)c1ccc(O)cc1`: the compound was called inactive in experiment [3], in experiment [9], in experiment [5], in experiment [6], in experiment [10] and in [7]. The outcome in [11], in [8] and in experiment [14] was inactive.
As for `CCN(Cc1c(F)cccc1Cl)c1c([N+](=O)[O-])cc(C(F)(F)F)cc1[N+](=O)[O-]`, the call in experiment [4], in experiment [9], in experiment [5], in [6], in experiment [10] and in experiment [7] was inactive. The call in experiment [11], in experiment [8] and in experiment [2] was inactive.
Consider `c1ccc2[nH]c(-c3cscn3)nc2c1`, for which the call in experiment [3], in experiment [9], in experiment [6], in experiment [10], in experiment [7] and in experiment [11] was inactive. Also, in experiment [8], the compound was classed as inactive.
As for `CCC(O)=C1C(=O)CC(C(=O)O)CC1=O` (configuration not stated), the outcome in [12] and in experiment [1] was inactive.
As for `CCCOC(=O)c1ccc(C(=O)OCCC)nc1`, the result in experiment [9], in experiment [6], in [8], in [12], in [15] and in experiment [14] was inactive. The call in experiment [1] and in [2] was inactive. Further, in experiment [7], the half-maximal activity concentration (AC50) (commonly the concentration giving half of the maximal activity seen) was 1970 nM (active).
Consider `CCCCOC(=O)[C@@H](C)Oc1ccc(Oc2ccc(C(F)(F)F)cn2)cc1`, for which the compound was called inactive in experiment [3], in experiment [4], in experiment [9], in experiment [11], in [12] and in experiment [2].
Consider `CCC(C)OC(=O)N1CCCCC1CCO` (configuration not stated), for which the outcome in [3], in experiment [4], in experiment [9], in [6], in [10] and in [7] was inactive. Also, the compound was classed as inactive in [11], in [8], in experiment [12], in experiment [1] and in experiment [2].
In the case of `CCCCCCC(C)OC(=O)COc1nc(F)c(Cl)c(N)c1Cl` (configuration not stated), the call in experiment [3], in [4], in [9], in experiment [10], in experiment [16] and in experiment [7] was inactive. Further, the compound was classed as inactive in experiment [8], in experiment [17], in experiment [18], in [12] and in experiment [13].
As for `CCOC(=O)NCCOc1ccc(Oc2ccccc2)cc1`, the result in experiment [3], in experiment [9], in experiment [5], in experiment [6], in experiment [10] and in [7] was inactive. Also, the result in experiment [8], in experiment [1] and in experiment [2] was inactive.
On to `C=CCOC(Cn1ccnc1)c1ccc(Cl)cc1Cl` (configuration not stated), for which the call in [9], in [5], in [11], in [8], in experiment [12] and in [1] was inactive. Also, the compound was called inactive in experiment [2].
Turning to `C[C@]12CC[C@@H]3c4ccc(O)cc4C[C@@H](CCCCCCCCCS(=O)CCCC(F)(F)C(F)(F)F)[C@H]3[C@@H]1CC[C@@H]2O` (some centres not stated), the compound was called inactive in experiment [3], in [4], in experiment [9], in experiment [6], in experiment [10] and in experiment [7]. Moreover, the compound was called inactive in [11].
With `COC(=O)c1ccc(CNS(C)(=O)=O)cc1S(=O)(=O)NC(=O)Nc1nc(OC)cc(OC)n1`, the compound was classed as inactive in experiment [1] and in experiment [2].
With `COC(=O)c1cccc(C)c1S(=O)(=O)NC(=O)Nc1nc(OCC(F)(F)F)nc(N(C)C)n1`, the compound was called inactive in [12], in experiment [1] and in experiment [2].
For the compound `COC(=O)c1c(Cl)nn(C)c1S(=O)(=O)NC(=O)Nc1nc(OC)cc(OC)n1`, the outcome in experiment [12] and in experiment [2] was inactive.

Values taken from PubChem BioAssay (EPA / NIEHS).
